Screens: PubChem, several laboratories
FAK inh = FAK (human) kinase inhibition; biochemical FAK kinase activity assay; inhibition, %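 (tested at 7 µM)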; actives 0.84% (n = 97,000); AID 727; in the data active means inhibition above about 19%;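 further: 0% = DMSO and 100% = reference compound high control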
CD11b adhes enh = enhancers of human CD11b/CD18 binding to fibrinogen; P05107+P11215; activation, % at 10 µM; K562 CD11b/CD18 adhesion to fibrinogen, ATPlite luminescence; actives 0.07% (n = 93,000); AID 1499;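 active means 10 µM primary screen giving 50% or more activity, confirmed by 40% or more on retest at that dose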
CD11b adhes inh = blocks human CD11b/CD18 adhesion to fibrinogen. inhibition, % at 10 µM. actives 0.54% (n = 93,000). K562 CD11b/CD18 adhesion to fibrinogen, ATPlite luminescence; Mn2+ added to activate the integrin. P05107+P11215;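 active means primary inhibition of 50% or more at 10 µM, then 40% or more on retest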
Pyk2 oligo antag = blocks oligomerization of human Pyk2 in cells. Q293 cells, Pyk2 FERM NanoBiT luminescence; active compounds read low. z-score (the deposit names both 25 µM and 10 µM). actives 0.83% (n = 99,000);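 active means Z-score of -3 or lower, scaled per plate to the spread of control and sample wells; inactive means z-score above -3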;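 further: negative z-score means lost luminescence so less FERM oligomerization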
An asterisk follows results filed as active; / = no result shown. Sampled rows, rich in hits. Any-hit rate of the full collection: about 1.8%.

SMILES | FAK inh | CD11b adhes enh | CD11b adhes inh | Pyk2 oligo antag
CCc1ccc(C(=O)COC(=O)CNC(=O)c2ccco2)cc1 | / | 0 | 2 | -0.61
CCOC(=O)c1ccc(N2C(=O)c3n[nH]c(C)c3C2c2cccnc2)cc1 (stereo not drawn) | 5 | 2 | 8 | -3.8*
CC(C)CC(C(=O)Nc1oc(-c2ccccc2)c(-c2ccccc2)c1C#N)N1C(=O)c2ccccc2C1=O (stereo not drawn) | 2 | / | / | -3.7*
CC(C)CC(c1nnnn1Cc1cccs1)N1CCN(c2nc3ccccc3s2)CC1 (stereo not drawn) | 1 | / | / | -3.6*
CCCCOC(=O)n1c(=O)oc2cc(S(=O)(=O)N3CCCCC3)ccc21 | 2 | 3 | -17 | -3.1*
COc1cccc(C(=O)NCC(=O)N/N=C/c2cccs2)c1 | / | -5 | 1 | /
Clc1ccc(CSc2nnc(-c3sccc3-n3cccc3)o2)cc1 | 0 | / | / | -3.2*
C=CCn1c(=O)c2c(C)c(C)sc2n2c(Nc3ccccc3)nnc12 | 1 | -3 | -4 | -3*
Cc1c(Cl)cccc1NC(=S)NNc1ncc(C(F)(F)F)cc1Cl | 4 | -10 | 90* | -1.1
Cc1ccccc1Nc1cc2ccccc2c(=O)[nH]1 | / | 3 | 51 | 0.25
CCc1cc(C(=O)Cc2ccc(F)cc2)c(O)cc1O | / | -6 | 103* | /
CCOc1ccc(S(=O)(=O)Nc2ccc(O)c(Sc3ncn[nH]3)c2)cc1 | -1 | / | / | 1.3
Cc1cc(NS(=O)(=O)c2ccc(NC(=O)c3cc(-c4cccnc4)nc4ccc(Cl)cc34)cc2)no1 | -2 | -5 | -6 | -1.9
COc1ccc(C2CC(c3ccccc3)Nc3nc(NC(=O)c4ccco4)nn32)cc1 (stereo not drawn) | 0 | 0 | -8 | -3.7*
Cc1ccccc1-c1cc(C(=O)Nc2sc(C(=O)OC(C)C)c(C)c2C#N)c2ccccc2n1 | -2 | -6 | 95* | -3.9*
CC(C)(C)c1ccc(C(=O)OCCNC(=O)c2c(Cl)nc3ccccn23)cc1 | -1 | 5 | 2 | -3.2*
Cc1c(C(=O)Nc2ccncc2)sc2nc(-c3ccccc3)cn12 | / | 14 | -45 | /
COc1cccc(N(CC(=O)Nc2ccc3c(c2)OCO3)S(=O)(=O)c2ccccc2)c1 | 2 | 0 | -4 | -3.1*
COc1cccc2cc(C(N)=O)/c(=N/NC(=O)COc3ccc(Cl)cc3)oc12 | / | 27 | -8 | /
COc1cc(C2c3c(-c4ccccc4)n[nH]c3C(=O)N2c2ccccc2)ccc1O (stereo not drawn) | 3 | 3 | -3 | -3.1*
N#CCCn1cc(/C=N/O)c(-c2ccc(Cl)cc2)n1 | 9 | / | / | -3.5*
Clc1ccc(C2=Nn3c(nnc3-c3cc(-c4ccccc4)n[nH]3)SC2)cc1 | -3 | 0 | 1 | -1.2
c1ccc(-c2oc3ncnc(NCCCN4CCOCC4)c3c2-c2ccccc2)cc1 | 17 | 3 | 18 | -1.5
O=C1Nc2ccccc2C12OCC1(CO2)COC2(OC1)C(=O)Nc1ccccc12 (stereo not drawn) | -2 | -1 | -28 | -2.8
C1=C(CCNc2ncnc3c2[nH]c2ccccc23)CCCC1 | / | -9 | 100* | /
SMILES | FAK inh | CD11b adhes enh | CD11b adhes inh | Pyk2 oligo antag
Cc1nccc(-c2ccc(-n3cnc4ccccc43)cc2)n1 | -2 | -4 | -2 | -0.58
CCc1nnc(NC(=O)CSc2nnc(-c3ccccc3O)n2-c2ccc(C)cc2C)s1 | 7 | -5 | 24 | -3.8*
O=C(Nc1ccccc1N1CCCC1)c1ccco1 | 2 | 4 | 1 | 1.6
COc1cccc(OC)c1NC(=O)Cc1nn(C)c(=O)c2ccccc12 | -4 | -4 | -7 | -0.45
c1cnc2ccc(C(c3nnnn3C3CCCC3)N3CCN(c4nc5ccccc5s4)CC3)cc2c1 (stereo not drawn) | 8 | -2 | 8 | -1.7
FC(F)(F)c1cccc(Cn2nnnc2-c2cc(Cl)cc(Cl)c2)c1 | 4 | / | / | -1
COc1ccc(NC(=O)CSc2ccc3c4c(cccc24)C(=O)c2ccccc2-3)cc1 | 4 | / | / | -2
Cc1ccccc1-c1noc(-c2ccc(O)cc2)n1 | 1 | 0 | 74* | -1.8
Cc1ccc(C(=O)C(C)OC(=O)c2n[nH]c(=O)c3ccccc23)cc1 (stereo not drawn) | 2 | -7 | -6 | 0.55
O=C(COC(=O)COc1ccc(Cl)cc1)NCc1cccs1 | / | 3 | 1 | /
NS(=O)(=O)c1ccc(NCc2ccccc2OCc2ccc(F)cc2)cc1 | -1 | -6 | 65* | -0.65
CCOC(=O)CSc1nc(Nc2ccc3c(c2)OCO3)c2ccccc2n1 | 9 | 0 | -14 | -3*
Cc1cccc2cc(-c3ccccc3)c(-c3ccccc3)c[n+]12 | / | / | / | 1
CCCc1nc(SCC(=O)Nc2nnc(CC)s2)c2c(C)c(C)sc2n1 | -5 | / | / | -3.7*
